Experimental data: the supplement of paper PMC7866885, “A novel bicyclic 2,4-diaminopyrimidine inhibitor of Streptococcus suis dihydrofolate reductase” (PeerJ, 2021)
± gives the standard deviation.

test system: Streptococcus suis HE06; test: percent growth relative to DMSO control; higher = less growth inhibition; details: 10 µM; incubation time 18 h
Protocol: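 CLSI broth microdilution: 5x10^4 CFU of Streptococcus suis (strain P1/7 or HE06) incubated with 10 µM Pathogen Box compound in cation-adjusted Mueller Hinton broth, 37 °C, 5% CO2, 18 h. Growth read as OD600 and expressed as percent of the DMSO-treated control (100%); mean ± SD of three independent experiments.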

Q: How did the percent growth turn out when `CC1(C)OB(O)c2ccc(C3=NOC(c4cc(Cl)c(F)c(Cl)c4)(C(F)(F)F)C3)cc21` (centres undefined) was run?
A: 15.4 ± 15%

Q: Which percent growth does the source give for `CC1COC(Cn2cncn2)(c2ccc(Oc3ccc(Cl)cc3)cc2Cl)O1` (centres undefined) here?
A: 77 ± 5.4%

Q: For `Cc1cccc(C(=O)Nc2ccnc(N(C)C3CCN(CC(C)C)CC3)c2)c1`, which percent growth is on record?
A: 95.9 ± 30%

Q: How did the percent growth turn out when `Cc1nn(Cc2ccccc2)c(Cl)c1C(=O)NC1CCCCCC1` was run?
A: 107 ± 13%

Q: How did the percent growth turn out when `CO/N=C(\C(=O)OC)c1ccccc1CO/N=C(\C)c1cccc(C(F)(F)F)c1` was run?
A: 102 ± 17%

Q: With `Nc1c2c(nc3sc4c(c13)CCCC4)CCCC2` as the compound, how does the percent growth read?
A: 76.3 ± 20%

Q: `CCc1nn(C)c(C(=O)NCc2ccc(Oc3ccc(C)cc3)cc2)c1Cl` was tested. Which percent growth did it give?
A: 82.6 ± 11%

Q: With `Cc1nn(C)c(C)c1NS(=O)(=O)c1c(Cl)cc(-c2ccnc(N3CCNCC3)c2)cc1Cl` as the compound, how does the percent growth read?
A: 94.8 ± 29%

Q: Which percent growth does the source give for `CO/C=C(/C(=O)OC)c1ccccc1Oc1cc(Oc2ccccc2C#N)ncn1` here?
A: 76.8 ± 3.1%

Q: With `CO[C@@H]1CN(c2ccc(C#CC3(O)CN4CCC3CC4)c(Cc3ccccc3)n2)C[C@H]1O` (some centres undefined) as the compound, how does the percent growth read?
A: 108 ± 2.9%

Q: How did the percent growth turn out when `CC(C)(C)C(O)C(Oc1ccc(-c2ccccc2)cc1)n1cncn1` (centres undefined) was run?
A: 86.7 ± 8.5%

Q: Which percent growth does the source give for `O=C1O[C@@H](COc2ccon2)CN1c1cc(F)c(C2=CCN(Cc3ccccc3)CC2)c(F)c1` here?
A: 2.62 ± 3.7%

Q: For `Cc1cc(C2=NOC(c3cc(Cl)c(F)c(Cl)c3)(C(F)(F)F)C2)ccc1C(=O)NCc1ccc2c(c1)C(C)(C)OB2O` (centres undefined), which percent growth is on record?
A: 60.3 ± 9.8%

Q: With `O=C1O[C@@H](CO)CN1c1cc(F)c(C2=CCN(Cc3ccccc3)CC2)c(F)c1` as the compound, how does the percent growth read?
A: 3.88 ± 0.8%
